The panel holds about 83,000 compounds, 20% with a hit somewhere; the sample as a whole holds those more often.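 Compound tested at a single concentration for 48 hours in 96-well plates; a percent growth value below 10 was scored as active.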 A number with no mark means an inactive call. Calls of active or inactive are those of the source.

These results are taken from PubChem BioAssay (NCI).

Test systems include NCI-H23 lung; NCI-H226 lung; NCI-H322M lung; NCI-H460 lung; HOP-92 NSCLC; NCI-H522 lung; A549/ATCC NSCLC; 786-0 renal; COLO 205 colon; DU-145 prostate; K-562 leukemia; MALME-3M melanoma; MDA-MB-231 breast; RXF 393 renal; SF-268 CNS; SF-295 CNS; SF-539 CNS; UACC-257 melanoma; M14 melanoma.
Common to all, as to assay: NCI-60 one-dose screen, 48 h (100 = growth as untreated, 0 = no growth, -100 = all killed)
Holding throughout (conditions): 10 µM unless noted

Take `CC(Cc1cccc2ccccc12)C(N)=O` (configuration not stated): the growth was 99.9% in the test with NCI-H23 lung; 100% in the test on NCI-H226 lung; 98.1% with NCI-H322M lung; 110% with NCI-H460 lung; 81.1% in the test on HOP-92 NSCLC; 96.6% in the test with NCI-H522 lung. In addition, the growth in the test on A549/ATCC NSCLC is 96.7%; in the test with 786-0 renal, 97.7%; in the test with COLO 205 colon, 111%; in the test on DU-145 prostate, 110%; in the test on K-562 leukemia it was 104%; in the test on MALME-3M melanoma, 111%. The growth is 100% in the test on MDA-MB-231 breast; 113% in the test with RXF 393 renal; 106% with SF-268 CNS; 100% in the test with SF-295 CNS; 96.6% in the test with SF-539 CNS; 104% in the test on UACC-257 melanoma. The growth in the test on M14 melanoma is 108%.

As for `CC(=O)Cc1nsc(NC(=O)c2cc(-c3cc(Cl)ccc3Cl)oc2C)n1`, the growth in the test with NCI-H23 lung is 99.5%; in the test with NCI-H226 lung it was 94.5%; with NCI-H322M lung, 104%; in the test on NCI-H460 lung it was 103%; in the test on HOP-92 NSCLC it was 112%; with NCI-H522 lung it was 90.2%. Further, the growth with A549/ATCC NSCLC is 98.8%; in the test with 786-0 renal, 97%; with COLO 205 colon, 115%; in the test on DU-145 prostate, 110%; in the test with K-562 leukemia, 102%; with MALME-3M melanoma it was 113%. Moreover, the growth is 101% with MDA-MB-231 breast; 103% in the test on RXF 393 renal; 98.8% in the test on SF-268 CNS; 99.6% in the test with SF-295 CNS; 102% with SF-539 CNS; 93.8% in the test with UACC-257 melanoma. Further, the growth in the test with M14 melanoma was 102%.

For `c1ccc2cc(Cn3cc[n+](Cc4ccc5ccccc5c4)c3)ccc2c1`, the growth is 41.6% in the test on NCI-H23 lung; 52.1% in the test with NCI-H226 lung; 62.8% with NCI-H322M lung; 39.6% in the test with NCI-H460 lung; -13.3% (active) with HOP-92 NSCLC; -11.7% (active) with NCI-H522 lung. Moreover, the growth in the test with A549/ATCC NSCLC is 67.6%; with 786-0 renal, 52.2%; with COLO 205 colon, -73.9% (active); in the test on DU-145 prostate, 53.2%; in the test with K-562 leukemia it was 22.5%; in the test on MALME-3M melanoma it was 13.8%. The growth in the test with MDA-MB-231 breast is 18.7%; in the test with RXF 393 renal, 35.1%; with SF-268 CNS, 32.1%; with SF-295 CNS, 70.3%; in the test with SF-539 CNS, 50.2%; in the test on UACC-257 melanoma, -9.54% (active). Moreover, the growth with M14 melanoma is 16.1%.

In the case of `COc1ccc(-c2cc(-c3ccc(Nc4nc(Nc5ccc(Cl)cc5)nc(Nc5ccc(Cl)cc5)n4)cc3)no2)cc1`, the growth in the test with NCI-H23 lung was 66.5%; in the test with NCI-H226 lung, 110%; in the test with NCI-H322M lung it was 79.5%; in the test on NCI-H460 lung it was 74.8%; with HOP-92 NSCLC, -28.6% (active); with NCI-H522 lung, 84.5%. Moreover, the growth with A549/ATCC NSCLC is 62.5%; in the test on 786-0 renal, 80.6%; with COLO 205 colon, 79.5%; in the test with DU-145 prostate it was 91.3%; in the test with K-562 leukemia, 69.9%; in the test with MALME-3M melanoma, 104%. The growth was 82.1% with MDA-MB-231 breast; -8.53% (active) in the test with RXF 393 renal; 72.9% in the test with SF-268 CNS; 73% in the test with SF-295 CNS; 86.1% in the test on SF-539 CNS; 105% in the test on UACC-257 melanoma. Moreover, the growth in the test on M14 melanoma is 86.7%.

Consider `CC/C(=C(/c1ccc(Cl)cc1)c1ccc(OCCCN(C)C)cc1)c1ccc(OC)cc1`, for which the growth was 78.6% with NCI-H23 lung; 104% in the test on NCI-H226 lung; 67.5% in the test with NCI-H322M lung; 5.32% (active) in the test with NCI-H460 lung; 49.8% with HOP-92 NSCLC; 87.3% in the test with NCI-H522 lung. Also, the growth is 49.8% in the test on A549/ATCC NSCLC; 57.9% in the test with 786-0 renal; -65.3% (active) in the test with COLO 205 colon; 85.7% with DU-145 prostate; -27.4% (active) in the test on K-562 leukemia; 74.1% in the test with MALME-3M melanoma. The growth was 76.3% in the test on MDA-MB-231 breast; 53.1% in the test on RXF 393 renal; 84.2% in the test with SF-268 CNS; 88.5% with SF-295 CNS; 82.8% in the test with SF-539 CNS; 84.7% in the test with UACC-257 melanoma. The growth in the test with M14 melanoma is 32.8%.

Turning to `O=C1C(c2c(O)[nH]c3ncccc23)=Nc2ccccc21`, the growth in the test with NCI-H23 lung is 76%; in the test with NCI-H226 lung it was 89%; in the test on NCI-H322M lung, 79.7%; in the test on NCI-H460 lung it was 47.7%; in the test with HOP-92 NSCLC it was 96.9%; with NCI-H522 lung it was 76.3%. Also, the growth in the test on A549/ATCC NSCLC is 82.4%; with 786-0 renal, 84.1%; in the test on COLO 205 colon it was 82.8%; with DU-145 prostate, 81.2%; in the test on K-562 leukemia, 85.5%; with MALME-3M melanoma, 139%. Moreover, the growth in the test on MDA-MB-231 breast was 78.3%; with RXF 393 renal, 71.2%; in the test with SF-268 CNS, 84.4%; in the test on SF-295 CNS it was 102%; with SF-539 CNS, 90.9%; in the test on UACC-257 melanoma it was 96.5%. Besides, in the test on M14 melanoma, the growth was 93.7%.

On to `O=C(Nc1ccc2[nH]ncc2c1)c1csc(Nc2ccccc2)n1`, for which the growth with NCI-H23 lung is 47.3%; with NCI-H226 lung it was 67.2%; in the test on NCI-H322M lung, 46.5%; in the test with NCI-H460 lung, 11.9%; in the test on HOP-92 NSCLC, 77.9%; in the test on NCI-H522 lung, 17.5%. The growth in the test on A549/ATCC NSCLC was 40.7%; in the test with 786-0 renal, 38.9%; in the test on COLO 205 colon, 33.2%; in the test with DU-145 prostate, 21.4%; in the test with K-562 leukemia, 20.7%; in the test with MALME-3M melanoma, 69%. Also, the growth with MDA-MB-231 breast was 58.5%; in the test on RXF 393 renal, 12.9%; in the test on SF-268 CNS, 56.6%; in the test with SF-295 CNS, 22.6%; in the test on SF-539 CNS, 22.5%; in the test with UACC-257 melanoma, 77.2%. In addition, the growth with M14 melanoma was 24.5%.

With `CC(C)=CC(=O)C1C(=O)c2ccccc2C1=O`, the growth was 96.4% with NCI-H23 lung; 97.9% in the test on NCI-H226 lung; 92.1% in the test on NCI-H322M lung; 102% in the test on NCI-H460 lung; 88.5% with HOP-92 NSCLC; 87.2% in the test on NCI-H522 lung. Further, the growth in the test on A549/ATCC NSCLC was 106%; with 786-0 renal, 105%; in the test with COLO 205 colon, 115%; in the test with DU-145 prostate, 104%; in the test on K-562 leukemia, 74.5%; with MALME-3M melanoma, 83.6%. The growth in the test on MDA-MB-231 breast is 107%; with RXF 393 renal, 104%; in the test with SF-268 CNS, 101%; with SF-295 CNS, 98.3%; in the test on SF-539 CNS, 104%; in the test on UACC-257 melanoma it was 107%. Moreover, in the test with M14 melanoma, the growth is 94%.
